Measurements: PubChem BioAssay (Tox21)
Values joined by “and” are separate entries in the source; they are usually repeats but may differ in a detail not shown here. Equal values may be shown once. Records with an inconclusive call do not appear. Where a call stands in place of a potency, no number is given. A number with no mark means an inactive call. Active and inactive are the calls of the source. The call rests on the fitted dose curve.

Assay: p53 small molecule agonists, cell-based qHTS assay: qHTS cell viability counter screen (AID 1963581); further: nearly all actives have a fitted effect of over 45% in size
Details: p53RE-bla HCT-116 viability, ATP luminescence, 16 h; series mostly up to 66 µM
Source text: National Center for Advancing Translational Sciences [NCATS]
Division of Preclinical Innovation [DPI]
U.S. Environmental Protection Agency [EPA]
National Institutes of Environmental Health Sciences [NIEHS]
National Toxicology Program [NTP]
U.S. Food and Drug Administration [FDA]
p53, a tumor suppressor protein, is activated following cellular insult, including DNA damage and other cellular stresses. The activation of p53 regulates cell fate by inducing DNA repair, cell cycle arrest, apoptosis, or cellular senescence. The activation of p53, therefore, is a good indicator of DNA damage and other cellular stresses. The CellSensor p53RE-bla HCT-116 cell line (Invitrogen) contains a stably integrated beta-lactamase reporter gene under control of the p53 response elements. The activation of the reporter gene under culture conditions can be detected by fluorescence intensity. This cell line was used to screen the Tox21 compound library in a 1536-well plate format and to identify agonists that activate the p53 signaling pathway. The cytotoxicity of the Tox21 compound library against the p53 RE-bla HCT-116 cell line was tested in parallel by measuring the intra cellular ATP content in the same wells.
Tox21 Assay Protocol Summary:
The p53RE-bla cells were dispensed at 4,000 cells/5 ul/well in 1536-well black wall/clear bottom plates using a Multidrop dispenser. After the assay plates were incubated at a 37 C/5% CO2 incubator for 5 hours, 23 nL of compounds dissolved in DMSO, positive controls or DMSO only was transferred to the assay plate by a pin tool. The plates were incubated at 37 C for 16 hours. After 1 uL of LiveBLAzerTM B/G FRET substrate was added using a Flying Reagent Dispenser, the plates were incubated at room temperature for 2 hours, and fluorescence intensity was measured by an Envision plate reader. For cell viability readout that measures cytotoxicity, 4 ul/well of CellTiter-Glo reagent was added into the assay plates using a Flying Reagent Dispenser. After 30 min incubation at room temperature, the luminescence intensity in the plates was measured using a ViewLux plate reader.
Potency means the concentration at half of the fitted maximal effect.

Row | Compound | Potency | activity change, negative = cytotoxicity
1 | COc1ccc(N=[N+]([O-])c2ccc(OC)cc2)cc1 | inactive | 
2 | O=C(CCN1CCN(CCO)CC1)N1c2ccccc2Sc2ccc(C(F)(F)F)cc21 | inactive | 
3 | CCCCC(=O)N(C)C | inactive | 
4 | Nc1ccc(O)cc1 | inactive | 
5 | O=Cc1cccc([N+](=O)[O-])c1 | inactive | 
6 | O=C(O)CCCCCCCCCCCC(=O)O | inactive | 
7 | Cc1cn([C@H]2C[C@H](F)[C@@H](CO)O2)c(=O)[nH]c1=O | inactive | 
8 | CCCCC(CC)COP(=O)(O)OCC(CC)CCCC (stereo not given) | 20.5 µM (active) and 25.7 µM (active) | 
9 | CCCCCC/C=C/C(=O)OC | inactive | 
10 | CC(=O)CC/C=C(\C)CC/C=C(\C)CC/C=C(\C)CCC=C(C)C | inactive | 
11 | CC/C=C\CCOC(=O)CC | inactive | 
12 | O=S(=O)(O)c1ccc2cc(O)c(S(=O)(=O)O)cc2c1 | inactive | 
13 | [O-][n+]1ccc(Cl)cc1 | inactive | 
14 | O=C(O)c1cc(=O)c2ccccc2o1 | inactive | 
15 | CC(=O)NC(Cc1ccccc1)C(=O)O (stereo not given) | inactive | 
16 | C/C=C/C(=O)O | inactive | 
17 | CC(C)CC(O)Cc1ccccc1 (stereo not given) | inactive | 
18 | CN=C(NC#N)NCCSCc1nc[nH]c1C | inactive | 
19 | COCCOCCOCCOCCOC | inactive | 
20 | CC1=CCC(=O)O1 | inactive | 

Row | Compound | Potency | activity change, negative = cytotoxicity
21 | CN(C)c1ccc(C(=N)c2ccc(N(C)C)cc2)cc1 | inactive | 
22 | CCC(CC)C(C)CCOC(C)=O (stereo not given) | inactive | 
23 | CCO[Si](CCCN=C=O)(OCC)OCC | inactive | 
24 | CCCCCCCN | inactive | 
25 | C=CC(C)(CCC=C(C)C)OC=O (stereo not given) | inactive | 
26 | O=C(Oc1ccccc1)c1ccccc1 | inactive | 
27 | Nc1c(NC/C=C\COc2cc(CN3CCCCC3)ccn2)c(=O)c1=O |  | -0.902% [at 13.5 µM]
28 | COCCOCCOCCOCCOCCO | inactive | 
29 | N=C(N)c1ccc2cc(OC(=O)c3ccc(N=C(N)N)cc3)ccc2c1 | inactive | 
30 | O | inactive | 
31 | [Cl][In]([Cl])[Cl] | inactive | 
32 | Cc1cc(N)n(-c2ccccc2)n1 | inactive | 
33 | OCCN1CCNCC1 | inactive | 
34 | CC(C)(C)CC(C)(C)c1ccc(OCCOCC[N+](C)(C)Cc2ccccc2)cc1 | inactive | 
35 | NC(=O)Nc1ccccc1 | inactive | 
36 | CC(C)=CCCC(C)CCOC(=O)C(C)C (stereo not given) | inactive | 
37 | CN1C(CCl)Nc2cc(Cl)c(S(N)(=O)=O)cc2S1(=O)=O (stereo not given) | inactive | 
38 | O=C1c2ccccc2CCc2ccccc21 | inactive | 
39 | NC(=O)NNc1ccccc1 | inactive | 
40 | CCCCCCCC(=O)N(C)C | inactive | 
